Compounds without any hit were thinned out: in the full panel of roughly 83,000, 20% have a hit.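 Testing used 96-well plates and a 48-hour single-concentration exposure. Example: -40 means 40% of the starting cells died.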 A number with no mark means an inactive call. The source made the active and inactive calls. Rule for the calls: active = growth percent below 10; inactive = the rest.
Key:
Assay in all cases: NCI-60 one-dose screen, 48 h (100 = growth as untreated, 0 = no growth, -100 = all killed)
Details in all cases: 10 µM unless noted
NCI-H23 lung = system: NCI-H23 lung
NCI-H226 lung = system: NCI-H226 lung
NCI-H322M lung = system: NCI-H322M lung
HOP-62 NSCLC = system: HOP-62 NSCLC
NCI-H460 lung = system: NCI-H460 lung
HOP-92 NSCLC = system: HOP-92 NSCLC
A549/ATCC NSCLC = system: A549/ATCC NSCLC
786-0 renal = system: 786-0 renal
COLO 205 colon = system: COLO 205 colon
NCI-H522 lung = system: NCI-H522 lung

Row | Compound | growth (NCI-H23 lung) | growth (NCI-H226 lung) | growth (NCI-H322M lung) | growth (HOP-62 NSCLC) | growth (NCI-H460 lung) | growth (HOP-92 NSCLC) | growth (A549/ATCC NSCLC) | growth (786-0 renal) | growth (COLO 205 colon) | growth (NCI-H522 lung)
1 | COc1cc2nc(Cl)nc(Nc3ccc(S(=O)(=O)Nc4nccs4)cc3)c2cc1OC | 101% | 91.9% | 102% | 92% | 106% | 118% | 102% | 101% | 110% | –
2 | COCCN(C(=O)c1ccc(F)cc1F)c1c(N)n(Cc2ccccc2)c(=O)[nH]c1=O | 95.4% | 94.7% | 99.8% | 103% | 116% | 59.3% | 101% | 102% | 124% | –
3 | O=C(c1ccccc1)N1N=C(c2ccccc2)CC1c1nnc2n(Cc3ccccc3)c(=O)c3c4c(sc3n12)CCCC4 (stereo not given) | 116% | 110% | 89.4% | 98% | 107% | 95.3% | 89.3% | 101% | 117% | –
4 | C=C1C(=O)O[C@H]2[C@H]1CC/C(COC(=O)C(=O)c1cn(C)c3ccc(OC)cc13)=C\CC[C@@]1(C)O[C@@H]21 | -36.1% (active) | -67.5% (active) | -62.2% (active) | -45.9% (active) | -76.3% (active) | -72.3% (active) | -62% (active) | -87.4% (active) | -57% (active) | –
5 | Cc1ccc2nc3ccccc3c(NCc3ccccc3)c2c1 | 35.8% | 49.8% | 40.8% | 43.5% | 17.1% | -6.69% (active) | 40.2% | 34.3% | 8.06% (active) | –
6 | FC(F)(F)c1cc(Nc2ccc3cc(OCCCN4CCOCC4)ccc3n2)ccc1Cl | – | 68.2% | 66.4% | 12.3% | 6.76% (active) | 26.1% | 28.3% | -64.5% (active) | -69.3% (active) | -22.1% (active)
7 | COc1ccc(-c2nc(SCC(=O)Nc3nc(-c4ccccc4)cs3)[nH]c(=O)c2C#N)cc1 | 88.3% | 85% | 90.7% | 82.4% | 114% | 81.5% | 104% | 100% | 112% | –
8 | COc1cccc2c1C(=O)c1c(O)c3c(c(O)c1C2=O)CC(O)(/C(C)=N/NC(=O)CCCCC(=O)N/N=C(\C)C1(O)Cc2c(O)c4c(c(O)c2C(OC2CC(N)C(O)C(C)O2)C1)C(=O)c1c(OC)cccc1C4=O)CC3OC1CC(N)C(O)C(C)O1 (stereo not given) | -31.9% [5 µM] (active) | -56.1% [5 µM] (active) | -10.2% [5 µM] (active) | -1.23% [5 µM] (active) | -10.2% [5 µM] (active) | -50.7% [5 µM] (active) | -22% [5 µM] (active) | 4.75% [5 µM] (active) | -91.9% [5 µM] (active) | –
9 | N#Cc1c(N2CCNCC2)nc2sc3cc(Cl)c(Cl)cc3n2c1=N | 96.9% | 95.2% | 107% | 98.7% | 97.8% | 93.6% | 108% | 105% | 132% | –
10 | COc1cc2c(cc1-c1c(C)noc1C)ncc1nc(C3CCC(F)(F)CC3)n(C3CCC(OC(F)F)CC3)c12 (stereo not given) | 68.3% | 66.7% | 47.7% | 37.1% | 62.6% | 12.9% | 64.1% | 53.4% | 28.4% | –

— PubChem BioAssay (NCI)
